Assay results: the antibiotic and cytotoxicity screens of Wong et al. (2023)
In all, about 39,000 compounds went through this assay and about 3,300 (8.5%) were called active. The sample as a whole holds a higher share of actives than the screen did.

These molecules were tested on HepG2 (assay: cytotoxicity call (relative viability < 0.9)). Settings: 10 µM.

Row | Compound | cytotoxicity call
1 | O=c1cc[nH]c(=S)[nH]1 | inactive
2 | COc1ccc2c3c([nH]c2c1)[C@H](CO)N(C[C@]13CN(C1)S(=O)(=O)c1cccs1)C(=O)c1ccccc1 | inactive
3 | CN(Cc1ccc(/C=C/C(=O)Nc2ccc(-c3ccccc3)cc2N)cc1)CC12CC3CC(CC(C3)C1)C2 | active
4 | Cc1ccc(S(=O)(=O)Nc2ccc3c(c2)CC(=O)N([C@@H](C)CO)C[C@H](C)[C@H](CN(C)S(C)(=O)=O)O3)cc1 | inactive
5 | Cc1noc(C)c1NC(=O)N(C)C[C@H]1Oc2c(NC(=O)Nc3cccc4ccccc34)cccc2C(=O)N([C@@H](C)CO)C[C@@H]1C | inactive
6 | C[C@@H]1CN([C@H](C)CO)C(=O)c2cccc(NC(=O)NC3CCCCC3)c2O[C@@H]1CN(C)S(C)(=O)=O | inactive
7 | C[C@@H]1CCCCO[C@H](CN(C)Cc2ccc3c(c2)OCO3)[C@@H](C)CN([C@H](C)CO)C(=O)c2cc(NC(=O)Nc3ccc(F)cc3)ccc2O1 | active
8 | C[C@H](CO)N1C[C@H](C)[C@@H](CN(C)C(=O)Nc2ccc3c(c2)OCO3)Oc2ncc(-c3cccnc3)cc2C1=O | inactive
9 | O=C(C[C@H]1CC[C@@H]2[C@H](COC[C@@H](O)CN2S(=O)(=O)c2ccc(Cl)cc2)O1)NCCN1CCCC1 | inactive
10 | COc1cccc(S(=O)(=O)Nc2ccc3c(c2)C(=O)N(C)C[C@@H](OC)[C@@H](C)CN(C(=O)Cc2cccnc2)[C@@H](C)CO3)c1 | inactive
11 | S=C1NCN(C2CCCC2)CN1 | inactive
12 | COc1cccc2c1C(=O)c1c(O)c3c(c(O)c1C2=O)C[C@](O)(C(=O)CO)C[C@H]3O[C@H]1C[C@@H](N)[C@@H](O)[C@@H](C)O1 | active
13 | Cc1ccc(S(=O)(=O)Nc2ccc3c(c2)C(=O)N([C@H](C)CO)C[C@H](C)[C@@H](CN(C)Cc2ccc4c(c2)OCO4)OCCCC[C@H](C)O3)cc1 | inactive
14 | C[C@@H]1CN([C@H](C)CO)C(=O)Cc2cc(NS(=O)(=O)c3ccccc3)ccc2O[C@H]1CN(C)S(=O)(=O)c1cn(C)cn1 | active
15 | COc1ccc(S(=O)(=O)Nc2cccc3c2O[C@H](CN(C)Cc2ccc(Cl)c(Cl)c2)[C@@H](C)CN([C@@H](C)CO)C3=O)cc1 | inactive
16 | C[C@@H]1CCCCO[C@H](CN(C)CC2CCCCC2)[C@@H](C)CN([C@H](C)CO)C(=O)c2cc(NC(=O)Nc3ccccc3)ccc2O1 | inactive
17 | C[C@@H]1CN([C@H](C)CO)C(=O)c2cc(NC(=O)C3CC3)ccc2O[C@H]1CN(C)Cc1ccc(Oc2ccccc2)cc1 | inactive
18 | C[C@H]1CN([C@@H](C)CO)C(=O)c2cc(NC(=O)Cn3cnnn3)ccc2O[C@H]1CN(C)CC1CCCCC1 | inactive
19 | C[C@@H]1CN([C@@H](C)CO)C(=O)c2cccc(NC(=O)Nc3ccccc3)c2O[C@H]1CN(C)Cc1ccc(-c2ccccc2)cc1 | inactive

Row | Compound | cytotoxicity call
20 | C[C@H]1CN([C@@H](C)CO)C(=O)c2c(c3ccccc3n2C)-c2ccccc2CO[C@@H]1CN(C)S(=O)(=O)c1ccc(Cl)cc1 | active
21 | C[C@H](CO)N1C[C@H](C)[C@H](CN(C)Cc2ccc(C(F)(F)F)cc2)OCCCC[C@H](C)Oc2ccc(NC(=O)C3CCCCC3)cc2C1=O | inactive
22 | C[C@H]1CN([C@@H](C)CO)S(=O)(=O)c2ccc(C#Cc3ccccc3F)cc2O[C@@H]1CN(C)C(=O)c1ccc2c(c1)OCO2 | inactive
23 | C[C@@H]1CCCCO[C@H](CN(C)Cc2ccc(C(F)(F)F)cc2)[C@@H](C)CN([C@H](C)CO)C(=O)c2cc(NC(=O)CCC(F)(F)F)ccc2O1 | inactive
24 | C[C@@H]1CCCCO[C@H](CN(C)S(=O)(=O)c2ccc(F)cc2)[C@H](C)CN([C@H](C)CO)C(=O)c2cc(NC(=O)NC3CCCCC3)ccc2O1 | inactive
25 | CNC(=O)C[C@H]1CC[C@H]2[C@@H](COC[C@@H](O)CN2C(=O)c2ccc3c(c2)OCO3)O1 | inactive
26 | COc1ccc(CN(C)C[C@H]2OCCCC[C@H](C)Oc3ccc(NC(=O)C4CCCCC4)cc3C(=O)N([C@@H](C)CO)C[C@H]2C)cc1 | inactive
27 | CNCC(=O)O | inactive
28 | C[C@@H]1CCCCO[C@H](CN(C)Cc2ccc(C(F)(F)F)cc2)[C@H](C)CN([C@H](C)CO)C(=O)c2cc(NC(=O)Cc3ccccc3)ccc2O1 | active
29 | Cc1ccc(S(=O)(=O)Nc2ccc3c(c2)C(=O)N([C@H](C)CO)C[C@@H](C)[C@H](CN(C)Cc2ccc(C(F)(F)F)cc2)OCCCC[C@H](C)O3)cc1 | active
30 | Cc1cc(C(=O)Nc2ccc3c(c2)C(=O)N(C)[C@@H]2CC[C@@H](CC(=O)NCC(F)(F)F)O[C@H]2CO3)no1 | inactive
31 | C[C@@H]1CN([C@H](C)CO)C(=O)c2cc(NC(=O)Nc3ccc(C(F)(F)F)cc3)ccc2O[C@@H](C)CCCCO[C@@H]1CN(C)CC1CCCCC1 | active
32 | C[C@H]1CN([C@@H](C)CO)C(=O)Cc2cc(NC(=O)Nc3ccc(F)cc3)ccc2O[C@H]1CN(C)Cc1ccc(Cl)c(Cl)c1 | active
33 | CC(C)(C)NCC(O)COc1nsnc1N1CCOCC1.O=C(O)C=CC(=O)O (stereo not given) | inactive
34 | O=C(NCC1CC1)[C@@H]1[C@@H](CO)[C@@H]2Cn3c(cccc3=O)[C@H]1N2C(=O)c1cccnc1 | inactive
35 | Cc1noc(C)c1S(=O)(=O)N(C)C[C@H]1Oc2ccc(NC(=O)CCN3CCOCC3)cc2CC(=O)N([C@@H](C)CO)C[C@H]1C | inactive
36 | CC(C)(C)[S@](=O)N1Cc2cc(C(=O)N3CCc4ccccc4C3)nc(-c3cccc(-c4cccnc4)c3)c2[C@@H]1CCO | inactive
37 | CC1OC(n2cc(F)c(=O)[nH]c2=O)C(O)C1O (stereo not given) | inactive
